Assay results taken from PubChem BioAssay AID1985 (Southern Research Specialized Biocontainment Screening …, 2009).
About 1,000 (43%) of roughly 2,300 compounds were called active. The set was probably picked from earlier hits. The list shows a part of the results. Entries with a potency or affinity are not part of this list. Values without a mark were called inactive. How the calls were made is not given here.

experiment: PhoP regulon inhibitor project modified counter assay, GFP fluorescence readout, dose response (AID 1985); conditions: S. Typhi, 4 h; series mostly up to 150 µM; inhibition: at the top concentration

| Compound | inhibition |
| --- | --- |
| CC1CC(C)CN(S(=O)(=O)c2cccc3cccnc23)C1 (stereo not drawn) | -4.37% |
| C=CCN(c1ccccc1)S(=O)(=O)c1cccc2cccnc12 | -2.13% |
| CCN(CC)C(=O)C(=O)c1cn(CC(=O)N2CCc3ccccc3C2)c2ccccc12 | 21.2% |
| CC(=O)Oc1ccc(C(=O)Nc2ccc3c(c2)C(=O)N(CCC(=O)O)C3=O)cc1 | 13.5% |
| Brc1ccc2c(c1)CN1CCCC1=N2 | 37.3% |
| Cc1n[nH]c(=O)nc1NCCc1ccccc1 | -1% |
| c1ccc(CNc2nc(-c3ccccn3)nc3ccccc23)cc1 | 0.55% |
| CCOC(=O)COc1cccc2c(=O)n(CC(=O)N3CCCCC3)ccc12 | -13.4% |
| CC(=O)CC1OC(=O)C(Br)=C1NCc1ccccc1 (stereo not drawn) | 3.89% |
| COC(=O)CNc1n[nH]c(=S)[nH]c1=O | 25.4% |
| O=C(C[n+]1cc(Br)cc2ccccc21)c1ccc(F)cc1 | 21.7% |
| COc1ccc(C(=O)C[n+]2cc(Br)cc3ccccc32)cc1[N+](=O)[O-] | 4.84% |
| CCOCCCNC(=O)CN1CCN(Cc2ccccc2C)C1=O | -10.6% |
| COC(=O)c1c(-c2cccc(C)c2)csc1N | 7.62% |
| COC(=O)c1cc2ccsc2n1CC(=O)N(C)c1ccccc1 | 22.5% |
| CC(C)(C)CC(=O)Nc1nnc(SCC(=O)N2CCCCC2)s1 | 19.3% |
| Cc1nc(C)c(-c2ccc(SCc3ccccc3C)nn2)s1 | 1.29% |
| COc1ccc(-c2nnc(SC(C)C(=O)Nc3nccs3)n2Cc2ccccc2)cc1OC (stereo not drawn) | -11.8% |
| CC1=C(C#N)CCC(=O)N1Cc1c(C)cc(C)cc1C | 16.8% |
| COc1ccc(Cl)cc1NC(=O)c1cc(-c2ccccc2)on1 | -9.57% |
| CC(Oc1ccc(Br)cc1)c1nc2c3ccccc3nc(=S)n2[nH]1 (stereo not drawn) | 36.7% |
| COc1ccc(NC(=O)Cn2cnc3c(cnn3C(C)(C)C)c2=O)cc1OC | -7.57% |
| COc1ccc(-n2nnc3c(SCC(=O)N4CCCc5ccccc54)ncnc32)cc1 | -1.62% |
| Cc1ccn2cc(C(=O)Nc3nnc(C)s3)nc2c1 | 8.12% |
| Cc1cc(C(=O)OCC(=O)Nc2cccc(S(=O)(=O)N3CCOCC3)c2)c(C)o1 | -14.2% |
| C#CCOCCOCCOCCNc1nc(N2CCN(C(=O)[C@H](CCCCN)n3cc([C@@H](N)CO)nn3)CC2)nc(N2CCN(C(=O)[C@H](Cc3cc4ccccc4[nH]3)n3cc([C@@H](N)Cc4ccc(O)cc4)nn3)CC2)n1 | 6.35% |
| C#CCOCCOCCOCCNc1nc(N2CCN(C(=O)C(Cc3cc4ccccc4[nH]3)n3cc(C(N)C(C)CC)nn3)CC2)nc(N2CCN(C(=O)C(Cc3cc4ccccc4[nH]3)n3cc(C(N)C(C)CC)nn3)CC2)n1 (stereo not drawn) | 4.82% |
| Nc1ccc(C(O)(C(F)(F)F)C(F)(F)F)cc1 | -17.8% |
